We go through 33 compounds from PubChem BioAssay AID2810 (NMMLSC, 2010).

Screen size: about 1,200 compounds; about 65 (5%) were called active.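 How the source made its calls: active means at either tested dose, response and 90th-percentile vesicle-stain brightness of CD8 cells under set limits and under 9% cells vesicle-bound; inactive means the rest.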 The sample as a whole holds a higher share of actives than the screen did.

The nature of this assay: modulators of CD8 T cell-vesicle binding, confirmation, cherry-picked primary hits, two concentrations (AID 2810).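 On percent response (vesicle binding): ratio of mean FL2 vesicle stain of CD8+ cells to that row's control.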 To be noted: 2C CD8+ T cell-vesicle binding, flow cytometry; for double positive events: CD8+/vesicle+ events.
The mark [1] stands for this setting: at 15.4 µM, stronger effect = lower value.

For the compound `O=C(NCc1ccncc1)C(=O)NCC(c1ccco1)N1CCN(c2ccccc2F)CC1` (configuration not stated), the double positive events (at 7.7 µM) worked out at 28.7% and the double positive events under setting [1] amounted to 13.3%. In addition, the percent response (vesicle binding) under setting [1] was 251% (inactive) and the percent response (vesicle binding) (response, at 7.7 µM) turned out to be 276%.

`C/C(=N\NC(=O)c1ccc(Br)o1)c1cc2c(cc1NC(=O)CCC(=O)O)OCO2`: the double positive events was found to be 36.2% (at 7.7 µM) and 13.6% under setting [1]. In addition, the percent response (vesicle binding) under setting [1] was 208% (inactive) and the percent response (vesicle binding) (response, at 7.7 µM) is 305%.

On to `COc1ccc(F)c(CN2CCC(n3nccc3NC(=O)C3CCOC3)CC2)c1` (configuration not stated), for which the double positive events is 29.1% (at 7.7 µM) and 10.9% under setting [1]. Further, the percent response (vesicle binding) is 235% (inactive) under setting [1] and 538% (response, at 7.7 µM).

On to `Cc1cccc(C(=O)OCC(=O)Nc2ccc3c(c2)OCCO3)c1O`, for which the double positive events turned out to be 10.2% (at 7.7 µM) and 29.9% under setting [1]. Besides, the percent response (vesicle binding) runs as follows: under setting [1], 717% (inactive); (response, at 7.7 µM) 113%.

On to `COc1ccccc1NS(=O)(=O)c1cc(NC(=O)CNC(=O)c2cc(C)cc(C)c2)ccc1C`, for which the double positive events amounted to 21% (at 7.7 µM) and 0.9% under setting [1]. In addition, the percent response (vesicle binding) reads like this: under setting [1], 39.6% (active); (response, at 7.7 µM) 218%.

Consider `O=C(N/N=C/c1ccc(OCc2ccccc2)cc1)c1cccs1`, for which the double positive events is 12.1% (at 7.7 µM) and 18.5% under setting [1]. The percent response (vesicle binding) under setting [1] was 272% (inactive) and the percent response (vesicle binding) (response, at 7.7 µM) is 428%.

Take `CCOc1ccc(-c2csc(NNC3=NCCCCC3)n2)cc1`: the double positive events reads like this: (at 7.7 µM) 15.2%; under setting [1], 1.4%. Moreover, the percent response (vesicle binding) reads like this: under setting [1], 52.5% (active); (response, at 7.7 µM) 178%.

As to `O=C(COc1ccccc1)Nc1cc(S(=O)(=O)N2CCOCC2)ccc1N1CCCC1`, the double positive events reads like this: (at 7.7 µM) 28.3%; under setting [1], 4.1%. For the same compound, the percent response (vesicle binding) reads like this: under setting [1], 138% (inactive); (response, at 7.7 µM) 164%.

As to `Cc1c(C(=O)NCCSCc2c(F)cccc2Cl)cnn1-c1ccc(Cl)cc1`, the double positive events was determined as 19.9% (at 7.7 µM) and 1.6% under setting [1]. Moreover, the percent response (vesicle binding) reads like this: under setting [1], 26.4% (active); (response, at 7.7 µM) 229%.

In the case of `CC1=C/C(=C(\c2ccc(O)c(C)c2)c2ccccc2S(=O)(=O)O)C=CC1=O`, the double positive events reads like this: (at 7.7 µM) 8.5%; under setting [1], 0.5%. The percent response (vesicle binding) by setting is: under setting [1], 14.6% (active); (response, at 7.7 µM) 142%.

In the case of `CCOC(=O)c1sc(NC(=O)CSc2ncn[nH]2)c(C#N)c1C`, the double positive events (at 7.7 µM) stood at 36.7% and the double positive events under setting [1] turned out to be 26.4%. The percent response (vesicle binding) is 617% (inactive) under setting [1] and 394% (response, at 7.7 µM).

In the case of `O=C(Nc1nc2ccccc2[nH]1)c1ccccc1[N+](=O)[O-]`, the double positive events was 21% (at 7.7 µM) and 27.8% under setting [1]. Moreover, the percent response (vesicle binding) is 316% (inactive) under setting [1] and 383% (response, at 7.7 µM).

On to `COc1ccc(C2=CC(=O)CC(c3ccc(OC)cc3)C2)cc1` (configuration not stated), for which the double positive events is, setting by setting: (at 7.7 µM) 14.8%; under setting [1], 3.2%. Besides, the percent response (vesicle binding) under setting [1] is 110% (inactive) and the percent response (vesicle binding) (response, at 7.7 µM) stood at 120%.

For the compound `Cc1cc2ncn(C(=O)N3CCCCCC3)c2cc1C`, the double positive events runs as follows: (at 7.7 µM) 6.8%; under setting [1], 21.3%. The percent response (vesicle binding) under setting [1] is 112% (inactive) and the percent response (vesicle binding) (response, at 7.7 µM) turned out to be 241%.

Turning to `O=C(/C(=N\Nc1ccc(Br)cc1)Sc1nnnn1-c1ccccc1)c1ccccc1`, the double positive events (at 7.7 µM) amounted to 9.1% and the double positive events under setting [1] was found to be 14.4%. The percent response (vesicle binding) is 176% (inactive) under setting [1] and 308% (response, at 7.7 µM).

For `COc1ccc(C(=O)OCC(=O)NC(=O)NC2CCCC2)c(O)c1`, the double positive events by setting is: (at 7.7 µM) 13.7%; under setting [1], 9.4%. The percent response (vesicle binding) by setting is: under setting [1], 148% (inactive); (response, at 7.7 µM) 254%.

For `CCCc1nnc(NC(=O)CCC(=O)N2CCC(Cc3ccccc3)CC2)s1`, the double positive events (at 7.7 µM) was 11.7% and the double positive events under setting [1] was determined as 25.7%. Besides, the percent response (vesicle binding) is 200% (inactive) under setting [1] and 291% (response, at 7.7 µM).

With `COc1ccc(CCCC(=O)NC(C)c2ccccc2)cc1` (configuration not stated), the double positive events by setting is: (at 7.7 µM) 12.2%; under setting [1], 15.2%. Also, the percent response (vesicle binding) under setting [1] is 93.8% (inactive) and the percent response (vesicle binding) (response, at 7.7 µM) was 104%.

For the compound `CCOC(=O)CSc1nnnn1-c1cc(OC)c(Cl)cc1OC`, the double positive events worked out at 20.1% (at 7.7 µM) and 5.9% under setting [1]. Moreover, the percent response (vesicle binding) under setting [1] is 53.3% (active) and the percent response (vesicle binding) (response, at 7.7 µM) came out at 312%.

As for `O=C(c1ccc(Cl)cc1)N1CCC(C(=O)N2CCN(c3ncccn3)CC2)CC1`, the double positive events by setting is: (at 7.7 µM) 27.3%; under setting [1], 6.4%. Further, the percent response (vesicle binding) under setting [1] was 173% (inactive) and the percent response (vesicle binding) (response, at 7.7 µM) was 114%.

With `CC(=O)COc1ccc2c(-c3ccccc3)cc(=O)oc2c1`, the double positive events is, setting by setting: (at 7.7 µM) 10.8%; under setting [1], 8.7%. The percent response (vesicle binding) was 123% (inactive) under setting [1] and 165% (response, at 7.7 µM).

For `O=C(NCCC1=CCCCC1)C(=O)NCC(c1ccco1)N1CCN(c2ccccc2F)CC1` (configuration not stated), the double positive events was 36.4% (at 7.7 µM) and 10.7% under setting [1]. In addition, the percent response (vesicle binding) is 201% (inactive) under setting [1] and 264% (response, at 7.7 µM).

For `CCCCn1c(-c2ccccc2)nnc1-c1ccccc1`, the double positive events reads like this: (at 7.7 µM) 37.8%; under setting [1], 9.3%. The percent response (vesicle binding) is 150% (inactive) under setting [1] and 219% (response, at 7.7 µM).

`CCOC(=O)c1cnc2nc(C)nn2c1N` displayed a double positive events (at 7.7 µM) of 10.5% and a double positive events under setting [1] of 10.6%. Also, the percent response (vesicle binding) was 70.8% (inactive) under setting [1] and 113% (response, at 7.7 µM).

With `COc1cccc(C(=O)O[C@@H]2[C@H](Cc3ccccc3)NS(=O)(=O)[C@H]3C[C@@H]4C=C[C@]23O4)c1`, the double positive events came out at 30% (at 7.7 µM) and 18.9% under setting [1]. Further, the percent response (vesicle binding) under setting [1] was 180% (inactive) and the percent response (vesicle binding) (response, at 7.7 µM) worked out at 197%.

For `O=C(NCCO)/C(=C\c1ccc(Br)cc1)NC(=O)c1cccs1`, the double positive events (at 7.7 µM) worked out at 6.9% and the double positive events under setting [1] was 24.7%. Moreover, the percent response (vesicle binding) was 683% (inactive) under setting [1] and 70.4% (response, at 7.7 µM).

For the compound `COc1ccc([N+](=O)[O-])cc1N(CC(=O)O)S(C)(=O)=O`, the double positive events is, setting by setting: (at 7.7 µM) 9.6%; under setting [1], 19.3%. Also, the percent response (vesicle binding) reads like this: under setting [1], 127% (inactive); (response, at 7.7 µM) 281%.

Take `COc1cc(CC(=O)OCC(=O)NCc2ccc(C)cc2)cc(OC)c1OC`: the double positive events (at 7.7 µM) was determined as 12.7% and the double positive events under setting [1] was found to be 21.2%. Further, the percent response (vesicle binding) was 138% (inactive) under setting [1] and 165% (response, at 7.7 µM).

In the case of `C=CCNC(=O)c1c(Cl)nc(C)c([N+](=O)[O-])c1C`, the double positive events runs as follows: (at 7.7 µM) 28.7%; under setting [1], 11.5%. In addition, the percent response (vesicle binding) is, setting by setting: under setting [1], 144% (inactive); (response, at 7.7 µM) 122%.

For the compound `Cc1ccc(S(=O)(=O)N2CCN(CCOc3c(Cl)cccc3Cl)CC2)cc1C`, the double positive events by setting is: (at 7.7 µM) 28.4%; under setting [1], 18.9%. In addition, the percent response (vesicle binding) under setting [1] is 334% (inactive) and the percent response (vesicle binding) (response, at 7.7 µM) worked out at 140%.

In the case of `CCCOc1ccc(N2C(=O)CC(N(O)c3ccccc3)C2=O)cc1` (configuration not stated), the double positive events (at 7.7 µM) was found to be 17.3% and the double positive events under setting [1] turned out to be 14.6%. Moreover, the percent response (vesicle binding) under setting [1] was 158% (inactive) and the percent response (vesicle binding) (response, at 7.7 µM) came out at 254%.

On to `CCOC(=O)C1CCN(C(=O)CN2C(=O)c3ccccc3S2(=O)=O)CC1`, for which the double positive events came out at 13% (at 7.7 µM) and 23% under setting [1]. For the same compound, the percent response (vesicle binding) reads like this: under setting [1], 203% (inactive); (response, at 7.7 µM) 166%.

Turning to `COc1ccc(C(=O)O)cc1S(=O)(=O)Nc1cccc(C)c1`, the double positive events reads like this: (at 7.7 µM) 14.1%; under setting [1], 17.7%. Besides, the percent response (vesicle binding) reads like this: under setting [1], 296% (inactive); (response, at 7.7 µM) 181%.
